Bioassay records from PubChem BioAssay.
Sampled rows, rich in hits. Any-hit rate of the full collection: about 3.2%.
GBA mod: modulators of human glucocerebrosidase; P04062; Potency, µM; purified enzyme, resorufin glucoside fluorescence (screen aimed at inhibitors), 20 min; hit rate 1.1% among 48,000; AID 360; in the data active = potency below about 15 µM; inconclusive = mostly about 16 µM to 33 µM;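 note: the screen sought inhibitors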
Target sequence (P04062 whole entry, looked up): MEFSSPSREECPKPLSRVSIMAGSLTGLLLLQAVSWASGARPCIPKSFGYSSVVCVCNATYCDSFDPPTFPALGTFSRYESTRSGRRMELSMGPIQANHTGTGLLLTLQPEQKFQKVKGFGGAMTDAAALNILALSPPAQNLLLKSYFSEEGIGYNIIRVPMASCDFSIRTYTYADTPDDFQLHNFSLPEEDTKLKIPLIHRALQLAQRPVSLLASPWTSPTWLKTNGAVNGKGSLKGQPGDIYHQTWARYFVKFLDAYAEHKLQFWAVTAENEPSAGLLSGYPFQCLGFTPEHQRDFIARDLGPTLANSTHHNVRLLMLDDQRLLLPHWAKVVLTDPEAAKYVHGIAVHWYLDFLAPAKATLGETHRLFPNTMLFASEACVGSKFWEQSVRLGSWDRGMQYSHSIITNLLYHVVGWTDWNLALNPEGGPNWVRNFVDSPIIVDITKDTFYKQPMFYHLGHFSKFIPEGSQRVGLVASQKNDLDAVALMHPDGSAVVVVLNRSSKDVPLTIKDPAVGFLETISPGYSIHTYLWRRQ
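Normal human glucocerebrosidase (0.2 nM final) was assayed with resorufin β-D-glucopyranoside (30 uM final) in 50mM citric acid/KH2PO4, 10mM sodium taurocholate, 0.01% tween-20, pH 5.9. Compounds were titrated; fluorescence (Ex 548, Em 600) read after 20 min at RT.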
Bst PK mod: alters activity of Bacillus stearothermophilus pyruvate kinase | purified pyruvate kinase, luminescence ATP production; ribose 5-phosphate activator present at AC10 | Potency, µM | hit rate 1.2% among 51,000 | AID 361; in the data active = potency below about 11 µM; inconclusive = mostly about 12 µM to 25 µM;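 the screen sought inhibitors and activators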;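 note: scaled between full activation by ribose 5 phosphate and full inhibition by luteolin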
Luciferase inh: firefly luciferase inhibition | Potency, µM (top dose mostly 57.1 µM), for inactives: at the top dose activity change, negative = inhibition, hits mostly inhibitors | hit rate 2.2% among 72,000 | P08659 | AID 411 | purified firefly luciferase, luminescence, 8 min; active = well fitted inhibition curve with a large enough effect; inconclusive = small, poorly fitted or top-dose-only effect; note: % is set by controls: 0 for no effect and ±100 for the full control effect; nearly all actives have a fitted effect of over 40% in size
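Substrate buffer containing 10 uM ATP (pH 7.2 imidazole, Mg2+, KCl, detergent, BSA) is dispensed, compound pinned in, then luciferase/luciferin detector mix added. After 8 min at ambient temperature, light output is measured.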
* = called active by the depositor; i = inactive; ? = inconclusive; / = not tested or not shown; [ ] = another dose, or the depositor's remark. Potency is the fitted concentration of half-maximal effect.

SMILES | GBA mod | Bst PK mod | Luciferase inh
COC(OC)[C@@H](C)[C@H](OC)[C@@H](C)[C@H](OC)c1ccccc1 | / | / | -1%[11.4 µM]
O=C(N/N=C1/C[C@@H](O)[C@@H](O)[C@@H]2[C@H]3C(=O)N(c4ccc(F)cc4F)C(=O)[C@@H]3CC[C@H]12)OCc1ccccc1 | / | / | 1%[11.4 µM]
CN1CCN(c2ncc3nc(-c4cccc(C#N)c4)c(=O)n(Cc4ccc(F)cc4)c3n2)CC1 | / | / | 1%[11.4 µM]
O=c1c(-c2ccccc2)nc2cnc(Nc3ccccc3)nc2n1Cc1cccs1 | / | / | -1%[11.4 µM]
Cc1noc(C)c1-c1nc(N(C)Cc2ccco2)c2ccccc2n1 | / | / | -3%[2.29 µM]
COc1ccccc1CN1CC[C@@]2(CCCN(C(=O)c3ccco3)C2)C1 | / | / | 1%[11.4 µM]
COCCNc1ncnc2ccc(-c3ccccc3OC)cc12 | / | / | 1%[2.29 µM]
O=C(O)CCc1nc2ccccc2[nH]1 | / | / | 1%[11.4 µM]
COc1ccc(N2CCN(S(=O)(=O)c3cccc(C(F)(F)F)c3)CC2)cc1 | >77 | >57 | 0%
CC1N/C(=C\C(=O)c2ccccc2)N(O)C1(C)C (stereo not given) | >77 | i | 13µM*
O=C(OCc1nc2ccccc2s1)c1cnccn1 | >77 | / | ?
COc1ccc(-c2ccc(C(=S)N3CCN(C(C)=O)CC3)o2)cc1 | >77 | i | -23%
CCC(C)c1ccc(NC(=O)c2cccnc2)cc1 (stereo not given) | / | / | 25µM*
CCOc1ccc(/C(=N\O)C(C)NO)cc1 (stereo not given) | / | / | 2%
Cc1cc(-c2ccccc2)nc2cc(C(=O)NCCCn3ccnc3)nn12 | >77 | >57 | 1%
c1coc(CNc2nc(N3CCCCC3)nc3ccccc23)c1 | 9.6* | >57 | -4%
COC(=O)c1ccc(-c2nc(-c3cccs3)no2)cc1 | / | / | 1.6µM*
O=c1cnc2cnc(N3CCOCC3)nc2n1Cc1ccc(F)cc1 | / | / | 1%[11.4 µM]
Cc1cc(C)c2c(N)c(C(=O)Nc3nccs3)sc2n1 | / | / | 0.5µM*
CC1CCN(C(=O)c2cc(-c3ccccc3O)on2)CC1 | / | / | 10µM*
Cc1c(NC(=O)CN2C(=O)c3ccccc3S2(=O)=O)c(=O)n(-c2ccccc2)n1C | >77 | >57 | 2%
CC(C)c1ccc(OCc2nc(-c3ccccn3)no2)c(Br)c1 | >77 | / | 16µM*
O=C(c1ccco1)N1CCC2(CCCN(c3cccc(-c4ccccc4)c3)C2)CC1 | / | / | 0%[11.4 µM]
O=C(O)CCCCn1cnc2c(=S)nc[nH]c21 | / | / | 0%[11.4 µM]
O=C(O)CCC(=O)N1CCN(c2ccc(C(=O)c3ccc(F)cc3)cc2)CC1 | >77 | >57 | -3%
SMILES | GBA mod | Bst PK mod | Luciferase inh
COCCNc1ccnc(-c2ccccc2C)n1 | / | / | 0%[2.29 µM]
O=C(Nc1cccnc1)c1ccc(COCC(F)(F)F)cc1 | 5.1* | >57 | -7%
CN(C)c1ccc(N/C=C/C(=O)c2ccc(F)cc2)cc1 | >77 | ? | 0.63µM*
O[Si@](CCCN1CCCCC1)(c1ccc(F)cc1)C1CCCCC1 | / | / | 3%
O=C(C1CCCN1S(=O)(=O)c1cccc2cccnc12)N1CCc2ccccc21 (stereo not given) | / | / | 1%
C/C(CCC(=O)OC[C@@H]1O[C@H](C#Cc2ccccc2)C=C[C@@H]1Oc1ccc(C)cc1)=N/O[C@@H](C)c1cc(-c2c(C)cc(C)cc2C)no1 | / | / | 0%[11.4 µM]
CSc1nc2ccc(NC(=O)C3CCCO3)cc2s1 (stereo not given) | >77 | i | 25µM*
CCOc1ccc2nc(NCCNC(=O)C(C)C)c(C)cc2c1 | ? | / | -2%
N#C/C(=N\O)c1nc(-c2ccccc2)cs1 | / | >26 | -2%[25.5 µM]
CC(C)(CO)[C@H](O)C(=O)NCCCO | / | / | -2%[25.5 µM]
O=C1[C@@H]2C=CC=CC2=NC(=S)N1CCN1CCC(=C(c2ccc(F)cc2)c2ccc(F)cc2)CC1 | / | / | 1%
O=c1cnc2cnc(Oc3ccccc3)nc2n1C1CC1 | / | / | 1%[11.4 µM]
C/C(=C\C(=O)c1ccc(C)o1)Nc1ccc2c(c1)OCO2 | >77 | / | -15%
Cc1cc(=O)n2[nH]c(-c3ccc(F)cc3)cc2n1 | / | i | ?
COc1cc(/C=C(\C#N)C(N)=O)cc(CSc2nc3ccccc3s2)c1O | / | / | 3%
O=C(Nc1nc(=O)c2ccccc2s1)c1ccccc1 | / | i | -20%[25.5 µM]
COc1ccc(Oc2ncc3nc(-c4cc(F)cc(F)c4)c(=O)n(CCC#N)c3n2)cc1 | / | / | 1%[11.4 µM]
Clc1ccc(CSc2ncn[nH]2)cc1 | / | / | -1%
Cc1ccn2cc(C(=O)Nc3ccc4c(c3)OCCO4)nc2c1 | >77 | 7* | 6.3µM*
CCOc1ccc2nc(N3CCC(C(=O)N4CCN(c5ncccn5)CC4)CC3)sc2c1 | / | / | -19%
O=C(COC(=O)c1ccccn1)c1ccc(Br)cc1 | / | / | 10µM*
Cc1cccc(OCC(=O)Nc2ccc3c(c2)OCCO3)c1 | >77 | i | 13µM*
c1ccc2sc(N3CCN(Cc4ccc5c(c4)OCO5)CC3)nc2c1 | / | / | 0%
C=CC[C@@H]1C=C[C@@H](O/N=C2/[C@H]3O[C@@H]3[C@@H](O)[C@H]3[C@H]2CCn2c(=O)n(-c4ccccc4)c(=O)n23)[C@@H](CO)O1 | / | / | 1%[11.4 µM]
O=C(c1cc2c(s1)-c1ccccc1OC2)N1CCCC1 | / | / | 13µM*
SMILES | GBA mod | Bst PK mod | Luciferase inh
CCCC12CN3CC(C)(CN(C1)C3c1ccc(OC)cc1)C2=O (stereo not given) | / | >57 | 1%
N#CCCn1c(=O)c(-c2cccc(C#N)c2)nc2cnc(Oc3cccc(Cl)c3)nc21 | / | / | 3%[11.4 µM]
COc1ccc2oc(C(=O)CCC(=O)O)c(N)c2c1 | / | / | 0%
c1ccc(-c2noc(C34CC5CC(CC(C5)C3)C4)n2)nc1 | >77 | / | 16µM*
Cc1ccc(Oc2ccc(NC(=O)c3ccco3)cc2)cc1 | / | / | -18%
Cc1cc(=O)oc2cc(O)c(CN(C)CC(=O)O)cc12 | / | / | 4%[11.4 µM]
O=C(c1csnn1)N1CCC[C@@]2(CCN(c3ccncc3)C2)C1 | / | / | 2%[11.4 µM]
N=C1C(c2nc(-c3ccc(Cl)cc3)cs2)=C(O)CN1CCCN1CCOCC1 | >77 | 4.5* | -10%
Fc1ccc(Nc2nc(-c3cccnc3)nc3ccccc23)cc1 | / | / | 3%[2.29 µM]
COc1ccc(OC)c(CN2CCN(C(=O)c3cccc4ccccc34)CC2)c1 | ? | 7.4* | 3%
CCNC(=O)[C@@H]1O[C@@H](n2cnc3c(NCc4ccccc4)ncnc32)[C@@H](O)[C@H]1O | / | / | 0%
CCOc1ccc(C(=O)COC(=O)CC)cc1 | / | / | 16µM*
O=C(c1cc(-c2cccc(O)c2)on1)N1CCOCC1 | / | / | 13µM*
O=c1cc(-c2cccc(O)c2O)oc2ccccc12 | / | / | 0%[11.4 µM]
CC(C)(C)c1ccc(C(=O)/C=C2\NC(=O)CS2)cc1 | / | 3.3* | 2.5µM*
Cc1ccccc1Nc1nc(N)nc(COC(=O)c2cccn2C)n1 | >77 | >57 | -12%
CCNc1ncc2nc(-c3cn(C)c4ccccc34)c(=O)n(C)c2n1 | / | / | -1%[11.4 µM]
COc1ccc(N2CCN(S(=O)(=O)/C=C/c3ccccc3)CC2)cc1 | >77 | >57 | -1%
COc1ccc(-c2nc3nc(C)c(Cc4ccccc4)c(=O)n3[nH]2)cc1 | >77 | >57 | -6%
COCC(=O)NCCNc1nc2ccc(C)cc2cc1C | 2.8* | / | -3%
O=C(Nc1ccc2c(c1)OCO2)c1cc(C2CC2)on1 | / | / | 7.9µM*
Nc1nc(CSc2ccccn2)nc(Nc2ccccc2)n1 | >77 | / | 20µM*
C(=N\C(/N=C/c1ccco1)c1ccco1)/c1ccco1 | >77 | >57 | -7%
CC(=O)Nc1ccc(S(=O)(=O)Nc2cccc(-c3nc4cc(C)ccc4o3)c2)cc1 | 7.9* | >57 | -10%
